This is an account of results in PubChem BioAssay (Tox21).

Several values for one entry are separate records, joined by “and”; a condition that tells them apart may be missing. Identical values can stand only once. Activity calls are given as the source filed them. Unless noted, calls come from the whole dose curve; as a rule, active = well fitted curve in the direction sought with a large enough effect in the repeat runs; inconclusive = weak or mixed curves; inactive = no such curve, though single readings can be large; an effect the other way counts as inactive or inconclusive.

Assay [1] is described as follows: qHTS assay to identify small molecule antagonists of the thyroid receptor (TR) signaling pathway - cell viability counter screen (AID 743064). Note: nearly all actives have a fitted effect of over 50% in size. Note: potency is the fitted concentration of half-maximal effect. Summed up: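 In-well cytotoxicity read by CellTiter-Fluor (30 min, 37 C) following 23.5 h exposure of GH3 cells bearing a TRE-luciferase sensor. Compounds were added alongside 1 nM (final) T3 to drive TR transactivation.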

Assay [2] is described as follows: qHTS assay to identify small molecule antagonists of the thyroid receptor (TR) signaling pathway (AID 743065). Note: nearly all actives have a fitted effect of over 55% in size. Note: potency is the fitted concentration of half-maximal effect. An outline of the steps:
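GH3.TRE-Luc rat pituitary cells carrying two TR response elements driving luciferase were plated for 4 h, given compound plus 1 nM T3 (final), and incubated 23.5 h at 37 C. ONE-Glo luminescence measured reporter inhibition; CellTiter-Fluor fluorescence tracked cytotoxicity.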
A general note: In qHTS, concentration-response curves come from the screen itself.

For assay [3], the system named is thyroid hormone receptor (rat, GH3 cells). Kind of assay: qHTS assay to identify small molecule agonists of the thyroid receptor (TR) signaling pathway (AID 743066; calls by dose curve).
Assay [4] addresses Estrogen receptor (Homo sapiens) (UniProt P03372). As to the kind of experiment: qHTS assay to identify small molecule antagonists of the estrogen receptor alpha (ER-alpha) signaling pathway (AID 743069; active = well fitted curve in the direction sought with a large enough effect in the signal ratio in the repeat runs, not every such curve was filed as active; inconclusive = weak or mixed curves, or effect the other way; inactive = no such curve, though single readings can be large or run the other way; the % refers to the signal ratio). An outline of the steps: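 Estradiol-stimulated ER-alpha-UAS-bla HEK293 cells, 18 hr compound exposure at 37C. LiveBLAzer B/G substrate, 2 hr RT, fluorescence read.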
Assay [5] shares this target. Kind of assay: qHTS assay to identify small molecule agonists of the estrogen receptor alpha (ER-alpha) signaling pathway (AID 743075; calls by dose curve;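 note: HEK293 GripTite cells with ER-alpha and UAS-driven beta-lactamase reporter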; note: potency is the fitted concentration of half-maximal effect).
The target is the same in assay [6]. Kind of assay: qHTS assay to identify small molecule agonists of the estrogen receptor alpha (ER-alpha) signaling pathway using the BG1 cell line (AID 743079). Note: nearly all actives have a fitted effect of over 20% in size. Note: potency is the fitted concentration of half-maximal effect.
Assay [7] is described as follows: qHTS assay to identify small molecule antagonists of the estrogen receptor alpha (ER-alpha) signaling pathway using the BG1 cell line (AID 743080; calls by dose curve;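 note: BG1 cells stimulated with 17beta-estradiol alongside compound; series mostly up to about 70 µM; nearly all actives have a fitted effect of over 25% in size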). An outline of the steps:
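Quantitative HTS on the Tox21 10K library: BG1 cells with endogenous ER-alpha and ERE-luciferase reporter, 17beta-estradiol stimulation, 21.5 h compound exposure, luminescence endpoint with parallel fluorescence cytotoxicity counter-read.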

Assay [8] deals with Aryl hydrocarbon receptor (Homo sapiens) (UniProt P35869). Kind of assay: qHTS assay to identify small molecule that activate the aryl hydrocarbon receptor (AhR) signaling pathway (AID 743085).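 For activation: HG2L7.5c1 human HepG2 liver cells with stably integrated DRE-driven firefly reporter; series mostly up to about 70 µM.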 Note: nearly all actives have a fitted effect of over 15% in size. Note: potency is the fitted concentration of half-maximal effect. Summed up:
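Luminescence (ONE-Glo) from a dioxin-responsive-element luciferase reporter in HG2L7.5c1 HepG2 cells after 24 hr compound exposure at 37C; viability measured by CellTiter-Fluor fluorescence beforehand.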

A short description of assay [9]: qHTS assay to identify small molecule that activate the aryl hydrocarbon receptor (AhR) signaling pathway - cell viability counter screen (AID 743086). Note: nearly all actives have a fitted effect of over 45% in size. Note: potency is the fitted concentration of half-maximal effect. Summed up:
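HepG2-AhR-luc (HG2L7.5c1) cells, 4000/well, were preincubated 5 h at 37C, exposed to compound in qHTS format for 24 hr at 37C, then given CellTiter-Fluor for 30 min; viability was read as fluorescence in the reporter wells.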

Assay [10] in a line: qHTS assay for small molecule agonists of the antioxidant response element (ARE) signaling pathway - cell viability counter screen (AID 743203; calls by dose curve; note: nearly all actives have a fitted effect of over 55% in size; note: potency is the fitted concentration of half-maximal effect). An outline of the steps:
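HepG2 cells carrying ARE-driven beta-lactamase; 2,000 cells/well; 5 hrs plating; compound pinned from DMSO; 16 hrs 37C/5% CO2; CellTiter-Glo added; 30 min RT; luminescence.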

The nature of assay [11]: qHTS assay for small molecule activators of the heat shock response signaling pathway (AID 743210; active = well fitted activation curve with a large enough effect in the signal ratio in the repeat runs, with a control signal flat, not every such curve was filed as active; inconclusive = weak or mixed curves; the % refers to the signal ratio;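 note: HeLa cells with beta-lactamase reporter driven by heat shock elements; series mostly up to about 63 µM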). An outline of the steps:
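Reporter gene assay: HeLa cells stably bearing an HSE-bla construct, compound treatment 5 h at 37 C, LiveBLAzer substrate 2.5 h at RT, fluorescence intensity.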

Assay [12] in a line: qHTS assay to identify small molecule antagonists of the estrogen receptor alpha (ER-alpha) signaling pathway - cell viability counter screen (AID 743074; calls by dose curve;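 note: HEK293 cells carrying ER-alpha-UAS-bla reporter stimulated with 17beta-estradiol; nearly all actives have a fitted effect of over 45% in size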; note: potency is the fitted concentration of half-maximal effect).
A short description of assay [13]: qHTS assay to identify small molecule antagonists of the estrogen receptor alpha (ER-alpha) signaling pathway using the BG1 cell line - cell viability counter screen (AID 743081).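 Note: compound given together with 17beta-estradiol as the ER stimulus; series mostly up to about 70 µM; nearly all actives have a fitted effect of over 45% in size.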
The target of another assay is Aromatase (Homo sapiens) (UniProt P11511). As to the kind of experiment: qHTS assay to identify aromatase inhibitors (AID 743083). Note: nearly all actives have a fitted effect of over 55% in size. Note: potency is the fitted concentration of half-maximal effect.
Aromatase (Homo sapiens), sequence (P11511 whole entry, looked up): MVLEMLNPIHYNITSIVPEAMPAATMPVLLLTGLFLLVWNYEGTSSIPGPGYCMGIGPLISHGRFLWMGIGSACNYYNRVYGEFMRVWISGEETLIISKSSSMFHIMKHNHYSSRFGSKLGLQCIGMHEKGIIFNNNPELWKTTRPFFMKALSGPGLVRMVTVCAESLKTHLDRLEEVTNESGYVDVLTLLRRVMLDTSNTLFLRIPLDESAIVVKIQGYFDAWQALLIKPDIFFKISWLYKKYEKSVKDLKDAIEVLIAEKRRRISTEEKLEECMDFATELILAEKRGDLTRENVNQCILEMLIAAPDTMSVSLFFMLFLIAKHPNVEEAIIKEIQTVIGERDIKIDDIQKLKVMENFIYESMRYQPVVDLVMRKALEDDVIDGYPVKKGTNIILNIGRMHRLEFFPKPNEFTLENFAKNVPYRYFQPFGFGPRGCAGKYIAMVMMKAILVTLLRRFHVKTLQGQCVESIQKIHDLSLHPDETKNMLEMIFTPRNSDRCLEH
Assay [14] in a line: qHTS assay to identify aromatase inhibitors - cell viability counter screen (AID 743084).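 Note: cells stimulated with testosterone during compound exposure; nearly all actives have a fitted effect of over 55% in size.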 Note: potency is the fitted concentration of half-maximal effect.
For assay [15], the target named is Peroxisome proliferator-activated receptor gamma (Homo sapiens) (UniProt P37231). Kind of assay: qHTS assay to identify small molecule agonists of the peroxisome proliferator-activated receptor gamma (PPARg) signaling pathway (AID 743094; active = well fitted activation curve with a large enough effect in the signal ratio in the repeat runs, not every such curve was filed as active; inconclusive = weak or mixed curves, or effect the other way; inactive = no such curve, though single readings can be large or run the other way; the % refers to the signal ratio; note: potency is the fitted concentration of half-maximal effect). An outline of the steps: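 Beta-lactamase FRET fluorescence was the read-out after a 1 h room-temperature substrate step, following 17 h compound treatment at 37C of HEK293H cells expressing a UAS-driven bla reporter responsive to PPARg.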
Peroxisome proliferator-activated receptor gamma (Homo sapiens), sequence (P37231 whole entry, looked up): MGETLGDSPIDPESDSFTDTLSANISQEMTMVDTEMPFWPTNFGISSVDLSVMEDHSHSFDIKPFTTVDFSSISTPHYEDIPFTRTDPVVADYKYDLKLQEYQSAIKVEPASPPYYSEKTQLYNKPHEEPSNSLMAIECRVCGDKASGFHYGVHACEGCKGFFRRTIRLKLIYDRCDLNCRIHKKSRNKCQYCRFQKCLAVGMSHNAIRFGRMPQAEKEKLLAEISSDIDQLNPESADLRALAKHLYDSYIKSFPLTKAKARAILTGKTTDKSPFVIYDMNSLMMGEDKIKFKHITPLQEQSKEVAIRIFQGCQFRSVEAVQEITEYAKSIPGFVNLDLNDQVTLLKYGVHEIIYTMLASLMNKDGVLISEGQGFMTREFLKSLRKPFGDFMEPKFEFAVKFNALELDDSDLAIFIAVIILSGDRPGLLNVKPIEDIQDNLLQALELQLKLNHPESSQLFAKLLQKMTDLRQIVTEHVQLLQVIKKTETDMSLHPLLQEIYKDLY

For assay [16] the target is unchanged. As to the kind of experiment: qHTS assay to identify small molecule antagonists of the peroxisome proliferator-activated receptor gamma (PPARg) signaling pathway (AID 743191; calls by dose curve; note: series mostly up to about 63 µM; nearly all actives have a fitted effect of over 30% in size). Summed up: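 GeneBLAzer PPARg UAS-bla HEK293H cells carrying a UAS-driven beta-lactamase reporter were plated at 3000 cells/well, preincubated 5 h at 37C, then given compound for 17 h at 37C; LiveBLAzer B/G FRET substrate was read after 1 h at room temperature.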

Assay [17] is described as follows: qHTS assay to identify small molecule antagonists of the peroxisome proliferator-activated receptor gamma (PPARg) signaling pathway - cell viability counter screen (AID 743194). Note: nearly all actives have a fitted effect of over 55% in size. Note: potency is the fitted concentration of half-maximal effect. Summed up:
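PPARg-UAS-bla HEK293H cells were plated, rested 5 h at 37 C, then treated with compounds plus rosiglitazone (50 nM final) for 17 h at 37 C; viability was then read by CellTiter-Glo luminescence after 30 min at room temperature.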

Assay [18] is described as follows: qHTS assay for small molecule activators of the heat shock response signaling pathway - cell viability counter screen (AID 743209). Note: nearly all actives have a fitted effect of over 50% in size. Note: potency is the fitted concentration of half-maximal effect. An outline of the steps:
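Luminescence from CellTiter-Glo, added after the beta-lactamase FRET read, gave the viability signal. Cells were HSE-bla HeLa treated with DMSO-dissolved compounds for 5 h at 37 C following overnight plating.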

Assay [19] can be described thus: qHTS assay for small molecule agonists of the antioxidant response element (ARE) signaling pathway (AID 743202; active = well fitted activation curve with a large enough effect in the signal ratio in the repeat runs, not every such curve was filed as active; inconclusive = weak or mixed curves, or effect the other way; inactive = no such curve, though single readings can be large or run the other way; the % refers to the signal ratio; note: potency is the fitted concentration of half-maximal effect). An outline of the steps: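 Compounds delivered in DMSO to ARE-bla HepG2 cells (2,000 cells/well, pre-incubated 5 h) and left 16 h at 37 C. LiveBLAzer B/G FRET substrate then added for 2 h at RT before fluorescence reading.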

Aryl hydrocarbon receptor (Homo sapiens), sequence (P35869 whole entry, looked up): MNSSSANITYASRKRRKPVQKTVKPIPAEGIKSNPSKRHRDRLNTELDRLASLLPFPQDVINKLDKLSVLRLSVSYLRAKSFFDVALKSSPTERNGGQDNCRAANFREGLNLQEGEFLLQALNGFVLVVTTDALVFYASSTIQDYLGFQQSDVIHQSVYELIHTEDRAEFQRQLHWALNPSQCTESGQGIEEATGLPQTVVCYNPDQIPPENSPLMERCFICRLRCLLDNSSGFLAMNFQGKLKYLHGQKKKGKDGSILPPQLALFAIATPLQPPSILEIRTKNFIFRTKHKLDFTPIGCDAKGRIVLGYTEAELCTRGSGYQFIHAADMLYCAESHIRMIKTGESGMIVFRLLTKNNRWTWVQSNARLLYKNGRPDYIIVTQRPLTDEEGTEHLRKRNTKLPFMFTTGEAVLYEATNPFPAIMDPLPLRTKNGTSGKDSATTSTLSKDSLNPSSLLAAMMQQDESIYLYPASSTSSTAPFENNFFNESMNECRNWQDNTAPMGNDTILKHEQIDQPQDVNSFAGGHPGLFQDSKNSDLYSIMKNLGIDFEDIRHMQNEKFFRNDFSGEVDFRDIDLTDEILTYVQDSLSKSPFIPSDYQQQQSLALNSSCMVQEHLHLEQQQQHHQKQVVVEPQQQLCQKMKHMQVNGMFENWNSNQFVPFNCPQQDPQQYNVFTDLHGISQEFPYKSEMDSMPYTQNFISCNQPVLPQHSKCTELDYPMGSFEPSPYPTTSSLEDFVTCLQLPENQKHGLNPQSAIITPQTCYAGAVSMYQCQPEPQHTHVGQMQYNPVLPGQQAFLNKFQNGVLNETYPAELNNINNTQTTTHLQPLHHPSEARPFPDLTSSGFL
Estrogen receptor (Homo sapiens), sequence (P03372 whole entry, looked up): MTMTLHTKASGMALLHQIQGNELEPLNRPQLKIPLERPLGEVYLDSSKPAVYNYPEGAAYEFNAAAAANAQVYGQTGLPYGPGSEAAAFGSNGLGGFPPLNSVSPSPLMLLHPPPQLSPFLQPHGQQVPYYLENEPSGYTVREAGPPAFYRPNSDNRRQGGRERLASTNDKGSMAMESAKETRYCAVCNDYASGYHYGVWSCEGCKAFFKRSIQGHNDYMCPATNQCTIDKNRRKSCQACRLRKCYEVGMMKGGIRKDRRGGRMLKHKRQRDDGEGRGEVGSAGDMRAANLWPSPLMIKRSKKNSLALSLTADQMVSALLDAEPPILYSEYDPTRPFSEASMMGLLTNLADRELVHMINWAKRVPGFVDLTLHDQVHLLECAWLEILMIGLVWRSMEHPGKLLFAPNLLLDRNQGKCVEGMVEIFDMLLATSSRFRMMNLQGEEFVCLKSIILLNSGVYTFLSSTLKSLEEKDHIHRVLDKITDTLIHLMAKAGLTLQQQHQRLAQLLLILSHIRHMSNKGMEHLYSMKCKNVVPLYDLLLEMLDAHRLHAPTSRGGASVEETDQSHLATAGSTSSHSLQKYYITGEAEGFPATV

For `CCN(CC)C(=O)c1cc(S(=O)(=O)Cc2ccccc2)c(N2CCC(c3ccccc3)CC2)cc1N(CC)CCN(C)C`, the Potency was 3.35 µM (active) and 4.28 µM (active) in assay [1]; 4.22 µM (active) and 4.8 µM (active) in assay [2]; 23.7 µM (active) in assay [9]; 21.4 µM (active) in [10]. Besides, the compound was called inactive in assay [3]. Moreover, the Potency result in assay [4], in assay [5], in [6], in assay [7], in assay [8] and in [11] was “inactive” each time.

For the compound `O=C1CCc2cc(OCCCCc3nnnn3C3CCCCC3)ccc2N1`, the Potency entry in [1], in assay [2], in assay [4], in assay [12], in assay [5] and in assay [6] was “inactive” throughout. Further, the Potency entry (in assay [13]; with Aromatase (Homo sapiens); in assay [14]; in [8]; in assay [9]; in [15]) was “inactive” in each case. Moreover, the Potency entry in [16], in assay [17], in assay [10], in assay [18] and in assay [11] was “inactive” throughout. Further, in [3], the outcome was inactive.

In the case of `FC(F)(F)c1cccc(Cl)c1`, the Potency result in assay [1], in assay [2], in assay [4], in [12], in assay [5] and in assay [6] was “inactive” in each case. For the same compound, the Potency entry (in assay [7]; in assay [13]; with Aromatase (Homo sapiens); in [14]; in [8]; in [9]) was “inactive” each time. Moreover, the Potency result in [17], in assay [10] and in assay [18] was “inactive” each time. Also, the result in assay [3] was inactive.

`CCc1ccc(Br)cc1`: the Potency result in assay [1], in assay [2], in [4], in assay [12], in assay [5] and in assay [7] was “inactive” each time. For the same compound, the Potency entry (in assay [13]; in the assay with Aromatase (Homo sapiens); in assay [14]; in assay [8]; in assay [9]; in assay [15]) was “inactive” throughout. Moreover, the Potency result in assay [16], in assay [17], in [19], in assay [10], in assay [18] and in [11] was “inactive” in each case. The result in [3] was inactive.

Take `CCCCCCC1CCCC(=O)O1` (stereo not given): the Potency result in assay [1], in assay [2], in [12], in [13], in assay [9] and in [17] was “inactive” throughout. Also, the Potency entry in assay [18] and in [11] was “inactive” each time. Besides, the result in assay [3] was inactive.

Turning to `Cc1ccc(-c2ccccc2)cc1`, the Potency entry (in [1]; in [2]; in assay [12]; in assay [13]; with Aromatase (Homo sapiens); in assay [14]) was “inactive” throughout. The Potency result in assay [8], in [9], in [15], in [16], in assay [17] and in assay [10] was “inactive” throughout. For the same compound, the Potency entry in assay [18] and in assay [11] was “inactive” throughout. Further, in assay [3], the call was inactive.

With `Cc1ccc(O)c(N)c1`, the Potency was 30.7 µM (active) in assay [1], 43.3 µM (active) in assay [2] and 34.4 µM (active) in assay [8]. In addition, in assay [3], the call was inactive. Besides, the Potency result in assay [12], in assay [5], in assay [13], in assay [10] and in [18] was “inactive” each time.

With `CC(C)(C)c1csc(-c2cc3cc(OCc4ccccc4CC(=O)O)ccc3o2)n1`, the Potency was 54.5 µM (active) in [1]; 61.1 µM (active) in assay [2]; 24.5 µM (active) in assay [12]; 0.776 µM (active) in assay [15]; 4.86 µM (active) in assay [19]. In addition, in assay [3], the call was inactive. The Potency entry in [5], in assay [13] and in [8] was “inactive” each time.

Turning to `O=[N+]([O-])c1ccc(F)c(Cl)c1`, the Potency result (in assay [1]; in assay [2]; in assay [12]; in [13]; with Aromatase (Homo sapiens); in assay [14]) was “inactive” each time. The Potency entry in assay [8], in assay [9], in [15], in assay [16], in assay [17] and in assay [10] was “inactive” throughout. Further, the Potency entry in assay [18] is “inactive”. Further, in assay [3], the outcome was inactive.

For the compound `COc1cccc(OC)c1C(=O)O`, the Potency entry in assay [1], in assay [2], in assay [12], in [13], in assay [9] and in assay [19] was “inactive” throughout. The Potency result in assay [10], in assay [18] and in assay [11] was “inactive” in each case. Moreover, the compound was classed as inactive in assay [3].

Regarding `Cc1ccc(O)c(O)c1`, the Potency in [1] was 29.8 µM (active); in [2], 26.5 µM (active); in assay [5], 53.4 µM [inconclusive] (active); in the assay with Aromatase (Homo sapiens), 66.6 µM (active); in assay [8], 29.8 µM (active). In assay [3], the compound was called inactive. Further, the Potency result in assay [12], in assay [6], in assay [7], in [17], in assay [10] and in assay [18] was “inactive” in each case.

As for `Nc1ccc(Oc2ccc(Cl)cc2)cc1`, the Potency entry in [1], in assay [12], in assay [5], in [6], in assay [13] and in assay [14] was “inactive” in each case. Also, the Potency entry in assay [8], in assay [9], in [15], in [16], in [17] and in [10] was “inactive” throughout. Also, the Potency result in assay [18] and in assay [11] was “inactive” throughout. In addition, the Potency was 30 µM (active) in assay [2] and 23.8 µM (active) in the assay with Aromatase (Homo sapiens). The outcome in [3] was inactive.

Turning to `Cc1cccc2cccnc12`, the Potency entry (in assay [1]; in [2]; in assay [12]; in [13]; with Aromatase (Homo sapiens); in assay [14]) was “inactive” throughout. For the same compound, the Potency result in assay [8], in assay [9], in assay [15], in assay [17], in assay [19] and in assay [10] was “inactive” each time. Besides, the Potency entry in assay [11] was “inactive”. The compound was called inactive in assay [3].

Take `Cc1cc(C(C#N)c2ccc(Cl)cc2)c(Cl)cc1NC(=O)c1cc(I)cc(I)c1O` (stereo not given): the Potency is 23.7 µM (active) in [1]; 26.6 µM (active) in [2]; 5.35 µM (active) in assay [12]; 3.76 µM (active) in [17]; 33.5 µM (active) in assay [10]. Further, the compound was classed as inactive in assay [3]. The Potency entry in assay [5], in [13], in assay [14] and in assay [9] was “inactive” each time.

`C=CC(=O)OCCOC(=O)C=C`: the Potency is 61.1 µM (active) in assay [1]; 38.6 µM (active) in assay [2]; 17.4 µM [inconclusive] (active) in [5]; 1.72 µM (active) in assay [6]; 54.5 µM (active) in assay [14]; 61.1 µM (active) in assay [19]. In addition, the Potency in [18] was 6.92 µM (active). Also, the outcome in [3] was inactive. Besides, the Potency entry in assay [12], in assay [13], in [8], in assay [9] and in [10] was “inactive” each time.

Take `CCCCOC(=O)CC`: the Potency result (in [1]; in assay [2]; in assay [12]; in [13]; in the assay with Aromatase (Homo sapiens); in assay [14]) was “inactive” throughout. The Potency result in [8], in [9], in [16], in assay [17], in assay [19] and in assay [18] was “inactive” throughout. The Potency result in assay [11] was “inactive”. Moreover, the compound was classed as inactive in assay [3].
